This is a sample that favours compounds with a hit; in the whole collection about 19% have one here.
TDP1 cell noCPT: qHTS for Inhibitors of human tyrosyl-DNA phosphodiesterase 1 (TDP1): qHTS in cells in absence of CPT. DT40 Tdp1-/- hTDP1 cells, no CPT, ATP luminescence, 48 h. Potency, µM (titrated, usually from 46.2 µM), for inactives: at the top dose activity change, negative = growth inhibition, hits mostly inhibitors. 420,000 tested, 15% active. AID 686978, 2013; also: potency is read from the fitted curve at half-maximal effect; % is scaled to controls: 0 for no effect and ±100 for the full control effect; nearly all actives have a fitted effect of over 55% in size
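Luminescent ATP content (CellTiter-Glo) served as the growth readout. Knockout chicken DT40 cells expressing human TDP1 were exposed to compounds without camptothecin for a minimum 48 hr at 37 °C.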
HepG2 tox: kills HepG2 cells in TGF-b inhibitor counter-screen. Potency, µM (highest dose often 46.1 µM), for inactives: at the top dose activity change, negative = cytotoxicity, hits mostly cytotoxic. 410,000 tested, 0.76% active. HepG2 CAGA-GFP viability, ATP luminescence, 18 h. AID 588856; also: potency is read from the fitted curve at half-maximal effect
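HepG2 CAGA-GFP cells (1000/well, DMEM with 1% FBS) received compound, then TGF-beta at 500 pg/mL final, and were incubated 18 hours at 37 degrees C. Viability was read by CellTiter-Glo luminescence. Media-only wells were set as complete cell-killing and DMSO as no toxicity.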
TGFb inhibitor: blocks TGF-b signaling; HepG2 CAGA-GFP TGF-b/SMAD3 reporter, GFP fluorescence, 18 h; TGF-beta stimulated, 500 pg/mL final; Potency, µM (highest dose often 46.1 µM), without a hit: at the top dose activity, negative = inhibition, most hits filed as inhibitors; 410,000 tested, 1.2% active; also: potency is read from the fitted curve at half-maximal effect; % is scaled to controls: 0 for no effect and ±100 for the full control effect; nearly all actives have a fitted effect of over 65% in size
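TGF-beta reporter screen: HEPG2 CAGA-GFP, 1% FBS, 500 pg/mL TGF-beta final, 18 h; per-cell GFP summed per well; curves fitted and categorized by class.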
TDP1 cell CPT: DT40-hTDP1 cell growth loss with CPT. chicken DT40 Tdp1-/-;hTDP1 cells + 20 nM CPT, ATP luminescence, 48 h. Potency, µM (series often up to 46.2 µM), without a hit: at the top dose activity change, negative = growth inhibition, usual class: inhibitors. AID 686979. 420,000 tested, 12% active; also: potency is read from the fitted curve at half-maximal effect; % is scaled to controls: 0 for no effect and ±100 for the full control effect; nearly all actives have a fitted effect of over 55% in size
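Chicken DT40 Tdp1-/- cells stably complemented with human TDP1 were seeded at 400 cells/well in medium containing 20 nM camptothecin, exposed to pin-transferred compounds, and grown at 37 °C for at least 48 hr. Viability was read as ATP luminescence.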
TDP1 block: TDP1 (human) enzyme inhibition; recombinant TDP1, AlphaScreen DNA substrate cleavage; Potency, µM (top dose mostly 130 µM), for inactives: at the highest dose activity change, negative = inhibition, most hits filed as inhibitors; 350,000 tested, 0.28% active; AID 485290; also: potency is read from the fitted curve at half-maximal effect; % is scaled to controls: 0 for no effect and ±100 for the full control effect; nearly all actives have a fitted effect of over 40% in size
Target sequence (Q9NUW8 whole entry, looked up): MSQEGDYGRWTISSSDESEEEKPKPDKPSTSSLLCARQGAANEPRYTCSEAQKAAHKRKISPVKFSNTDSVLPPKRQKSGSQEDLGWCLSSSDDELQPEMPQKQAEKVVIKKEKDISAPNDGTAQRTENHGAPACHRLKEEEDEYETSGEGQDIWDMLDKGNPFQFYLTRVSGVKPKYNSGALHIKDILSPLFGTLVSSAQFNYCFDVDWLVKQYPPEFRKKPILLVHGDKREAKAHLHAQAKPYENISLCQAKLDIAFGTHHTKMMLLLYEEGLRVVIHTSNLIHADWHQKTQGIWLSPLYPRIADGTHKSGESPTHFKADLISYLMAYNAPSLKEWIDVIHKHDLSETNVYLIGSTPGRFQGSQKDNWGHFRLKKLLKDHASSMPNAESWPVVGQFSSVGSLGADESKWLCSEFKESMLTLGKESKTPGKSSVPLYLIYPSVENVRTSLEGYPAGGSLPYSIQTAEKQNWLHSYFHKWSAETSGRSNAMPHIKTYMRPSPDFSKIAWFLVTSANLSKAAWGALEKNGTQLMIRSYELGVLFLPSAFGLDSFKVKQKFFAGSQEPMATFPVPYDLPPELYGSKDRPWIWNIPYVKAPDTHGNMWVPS
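Compounds were preincubated with Tdp1 (1 nM final) for 15 min at room temperature before substrate (15 nM final) started a 5 min reaction; beads (10 ug/ml final) were then added for 10 min before AlphaScreen detection.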
IL1B secr inh: inhibitors of inflammasome signaling (IL-1 beta secretion); 360,000 tested, 4.7% active; THP-1 LPS/ATP IL-1B secretion, AlphaLISA, 16 h; active compounds read low; activity change, % at 57.5 µM; AID 743279; in the data active = activity change below about -50%; inconclusive = mostly about -30% to -49%; also: % is scaled to controls: 0 for no effect and ±100 for the full control effect
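Secreted IL-1B measured by AlphaLISA bead assay after 16 h compound exposure of THP-1 cells; compounds (final up to 57.5 uM) added 1 h before LPS (250 ng/mL) and ATP (1.25 mM) stimulation; lower signal means less secretion.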
Active calls of the source: *; ? = inconclusive; . = no result given; [ ] = remark or other dose. Unless noted, calls follow the shape of the dose curve; as a rule, active = well fitted curve in the direction sought with a large enough effect; inconclusive = small, poorly fitted or top-dose-only effect, or another doubt; inactive = no such curve, though single readings can be large; an effect the other way counts as inactive or inconclusive.

SMILES	TDP1 cell noCPT	HepG2 tox	TGFb inhibitor	TDP1 cell CPT	TDP1 block	IL1B secr inh
Cc1ccc(-n2ncc(C(=O)NCCN3CCc4ccccc4C3)c2C2CCNCC2)cc1C	21µM*	-23%	15%	21µM*	0%	.
Cc1ccc(CNc2oc(-c3ccc(COc4ccc(C)cc4)o3)nc2C#N)cc1	?	-5%	?	?	10%	.
O=C1CC(c2ccc(F)cc2)CC2=C1C(c1ccc([N+](=O)[O-])o1)Nc1ccccc1N2 (centres undefined)	16µM*	17%	-7%	?	2%	-74*
COc1cc(NC(=O)CCc2c(C)nc3c4c(C)cc(C)nc4nn3c2C)cc(OC)c1	?	-4%	4%	?	3%	.
CCOC(=O)c1ccc(NC(=O)CSc2nc3ccccc3c(=O)n2CCNC(C)=O)cc1	-18%	-5%	3%	-4%	0%	.
CCOC(=O)c1c(NC(=O)CSc2nnc(-c3ccco3)o2)sc(C(C)=O)c1C	13µM*	3%	1%	?	4%	18
Cc1ccc(S(=O)(=O)N2CCCC2CNC(=O)c2ccc3c(c2)OCO3)cc1 (centres undefined)	18µM*	-9%	?	?	0%	-18
Cn1nc(-c2cccnc2)nc2c(=O)n(C)c(=O)nc1-2	1.3µM*	2.8µM*	2.2µM*	1.1µM*	1%	.
Clc1cccc2c1CN(C1=NCCN1)C2	?	.	.	?	10%[56.1 µM]	.
COCCn1c(=O)c(C)nc2cnc(N3CCNCC3)nc21	-3%	.	.	6%	.	.
COc1ccc(-c2cc(C(=O)NCc3cn(C)nc3C)c3ccccc3n2)cc1OC	?	-30%	15%	15µM*	3%	-4
CC(C)(C)c1ccc(C(=O)C[n+]2ccc(Cl)c3ccc(Cl)cc32)cc1	0.35µM*	-55%	?	0.89µM*	.	.
Nc1c(C(=O)NCc2ccccc2)sc2nc(N3CCOCC3)c3c(c12)CCCC3	21µM*	7%	1%	?	7%	62
Cc1ccc(NC(=O)CN(Cc2ccccc2)S(=O)(=O)c2ccc3nc(C)sc3c2)c(C)c1	?	-2%	-15%	?	6%	.
CC1CCCC(C)N1/N=C/c1ccc(C#N)cc1 (centres undefined)	?	0%	-1%	-6%	7%	-1
CC(C)N(C)C1=CC(=O)C(N(C)C(C)C)=CC1=O	?	-5%	0%	23µM*	.	-11
Cc1ccc(NC(=O)/C=C/c2ccc(C)o2)c(C)c1	?	-2%	1%	?	-3%	.
Cc1ccc(Cn2ccn(CC(=O)Nc3c(C)cc(C)cc3C)c(=O)c2=O)cc1	2%	-11%	1%	2%	-1%	.
Cc1ccc(Cl)cc1N1CCN(CCCNC(=O)c2nnc(Cc3cccc(Cl)c3)o2)CC1	10µM*	-83%	?	21µM*	8%	.
CSc1cccc(N2C(=O)N(Cc3ccc([N+](=O)[O-])cc3)c3ccccc3S2(=O)=O)c1	-21%	4%	-16%	-8%	6%	.
OCC1OC(n2cnc3c(/C=C(\O)c4ccccc4)ncnc32)C(O)C1O (centres undefined)	1.5µM*	-22%	?	1.3µM*	.	-7
CCOC(=O)c1ccc(N2C(=O)c3n[nH]c(-c4ccco4)c3C2c2cccc(O)c2)cc1 (centres undefined)	21µM*	22µM*	13µM*	21µM*	9%	.
CN(C)CCNC(=O)c1ccc2c(=O)n(Cc3ccc(Cl)cc3)c(=S)[nH]c2c1	29µM*	-77%	?	21µM*	.	-63*
COc1ccc(NC(=O)COC(=O)c2cccc(S(=O)(=O)N(C)C)c2)cc1	10%	-8%	17%	2%	-2%	6
COc1ccc(OCCSc2nnc(C)n2-c2ccccc2)cc1	26µM*	-12%	-4%	29µM*	3%	-9
SMILES	TDP1 cell noCPT	HepG2 tox	TGFb inhibitor	TDP1 cell CPT	TDP1 block	IL1B secr inh
COc1ccc(-c2nc(S(=O)(=O)c3ccccc3)c(N3CCC(C)CC3)o2)cc1	12µM*	3%	?	21µM*	2%	.
CN(C)c1nc(N)c2ncc(=S)[nH]c2n1	-18%	-40%	-9%	0%	5%	-65*
Cn1c(=O)[nH]c(=O)c2c1nc(SCC(=O)O)n2Cc1ccccc1	4%	3%	2%	4%	6%	6
COc1ccc(-c2ccnc3nc(N4CCOCC4)nn23)cc1	-11%	-8%	4%	-9%	4%	-10
CNc1cnc(-c2ccc(O)c(OC)c2)cn1	?	-21%	-9%	16µM*	.	-61*
COc1ccc(CNC(=O)CCc2c(C)c3cc4c(C)c(C)oc4cc3oc2=O)cc1	?	-29%	-28%	?	-2%	.
O=C1C2CCCCN2C(=O)N1CCCCN1CCN(c2ccc([N+](=O)[O-])cc2)CC1 (centres undefined)	15µM*	-9%	5%	?	3%	-5
COc1ccc2c(c1)cc1c(=O)n(CC(=O)NCc3ccco3)nc(C)n12	-5%	-10%	-6%	-2%	2%	.
CCCN1CNc2c(c(=O)[nH]c(=S)n2CCc2cc(C)cc(C)c2)C1	?	.	.	?	-6%	.
COc1ccc(CCNC(=O)c2cnn3ccccc23)c(OC)c1OC	23µM*	5%	8%	?	3%	-2
Cn1c(CNC(=O)C2CCC(=O)N(CCc3cccc(F)c3)C2)nc2ccccc21 (centres undefined)	?	-5%	0%	?	3%	-8
Cc1nc2cc(NC(=O)N3c4ccccc4CC3C)ccc2o1 (centres undefined)	?	-29%	1%	?	7%	8

Bioassay records deposited in PubChem BioAssay by National Center for Advancing Translational Sciences (NCATS).
